From PubChem BioAssay
In the library only some 0.81% were active in any assay of this set; here they are far more common.
TRPML1 inh: human mucolipin-1 channel inhibition. activity change, negative = inhibition, % (concentration not given with the values). hit rate 0.02% among 390,000. TRPML1-inducible cells, Ca2+ dye fluorescence, FDSS; stronger effect = lower value; inhibition of EC80 agonist-evoked calcium signal; in the data active means activity change below about -50%; inconclusive means between about -30% and that limit;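 further: stimulus is agonist 54-4 at its EC80 concentration; on the % scale 0 is the no-effect control and ±100 the full control effect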
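TRPML1-DL cells, Tet-induced overnight (~16 h, 37 °C) at 1,500 cells/well, were loaded with Ca8 no-wash dye plus quencher for 45-90 min at room temperature. Compounds were pinned during FDSS kinetic reading; agonist 54-4 at EC80 (4 uM final) then added.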
TRPML1 agonist: human mucolipin-1 channel agonism | Q9GZU1 | TRPML1-expressing cells, Ca2+ dye fluorescence, FDSS | activation, % (no concentration beside the values) | hit rate 0.12% among 410,000 | AID 624414; in the data active means activation above about 50%; inconclusive means mostly about 30% to 49%; further: 0% is about no effect
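In this qHTS format, compounds were pin-transferred onto Ca8-dye-loaded TRPML1-DL cells induced with Tet overnight, and intracellular Ca2+ fluorescence was recorded kinetically for 110 s after a 10 s baseline. A subsequent 4uM final 54-4 (EC80) addition followed by a second 110 s read served as the antagonist phase.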
TRHR agonist: TRH receptor (human) agonism. AID 493084. activation, % at 2 µM. P34981. TRHR cells, calcium flux fluo-8, FDSS agonist mode. hit rate 0.18% among 360,000; in the data active means activation above about 30%; further: 0% is about no effect
Target sequence (P34981 whole entry, looked up): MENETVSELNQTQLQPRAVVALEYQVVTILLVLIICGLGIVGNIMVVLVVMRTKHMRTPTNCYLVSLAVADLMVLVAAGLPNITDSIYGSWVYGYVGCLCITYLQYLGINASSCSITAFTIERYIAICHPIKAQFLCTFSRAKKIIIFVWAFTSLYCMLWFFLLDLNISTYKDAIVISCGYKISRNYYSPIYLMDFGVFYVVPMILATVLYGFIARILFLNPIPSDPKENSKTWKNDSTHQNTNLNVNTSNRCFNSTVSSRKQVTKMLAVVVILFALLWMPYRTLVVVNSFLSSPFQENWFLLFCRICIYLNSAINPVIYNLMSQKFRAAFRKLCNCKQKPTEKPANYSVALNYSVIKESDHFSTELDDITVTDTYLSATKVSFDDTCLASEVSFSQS
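Agonist-mode FDSS calcium read (Ex 480/Em 530, 1 s cycles) in 1536-well TRHR cells with fluo-8 dye, after 10-cycle baseline and 23 nL compound addition; TRH at EC20 (10 nM final) added afterwards for the enhancer phase.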
TRHR PAM: allosteric enhancers of human TRH receptor; enhancement, % at 2 µM; TRHR cells, fluo-8 calcium fluorescence, EC20 TRH enhancement; hit rate 0.66% among 360,000; P34981; in the data active means enhancement above about 30%; further: 0% is about no effect
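TRHR-expressing cells loaded with fluo-8 calcium dye were read kinetically (ex 480/em 530) during compound addition, then stimulated with an EC20 of TRH (10 nM final). Enhancement of the Gq-mediated intracellular calcium response was scored.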
* marks the source's active call; other numbers are inactive results; ? = inconclusive; nt = no result shown.

SMILES	TRPML1 inh	TRPML1 agonist	TRHR agonist	TRHR PAM
Cc1ccc2nc(/C(C#N)=C/c3ccc(-c4cccc(Cl)c4)o3)[nH]c2c1	-2.8	?	58.7*	3.6
COc1cc(/C=C2/SC(=S)N(Cc3ccccc3)C2=O)ccc1O	4.0	?	39.4*	6.8
COc1ccc(-c2nnc3sc(CN4C(=O)c5ccccc5C4=O)nn23)cc1	11.6	0.3	0.0	35.7*
COc1cc(Cl)c(NC(=O)CCS(=O)(=O)c2ccc3c(c2)NC(=O)CO3)c(OC)c1	-14.3	2.0	0.0	30.8*
CCNC(=S)N1CCN(S(=O)(=O)/C=C/c2ccccc2)CC1	-7.7	1.7	-1.0	39.9*
COc1cc(/C=N/NC(=O)CNC(=O)/C=C/c2ccco2)cc(OC)c1OC	-8.5	-0.6	-0.3	30.5*
CCOc1ccc(/C=C2/SC(=S)N(C(C(=O)O)c3ccccc3)C2=O)cc1OCC (stereo not given)	-6.1	0.4	-1.6	-2.8
CCOC(=O)/C(=C/C=C1\Sc2ccccc2N1CC)C(C)=O	3.5	80.1*	80.1*	22.3
O=C(Cc1ccccc1)Nc1sc2c(c1C(=O)Nc1ccccc1Cl)CCCCC2	22.1	1.6	0.4	33.3*
CCOc1ccc(/C=C/c2ccc3ccccc3n2)cc1OCC	nt	6.3	nt	nt
Cc1cc2c(s1)c1cnn(Cc3cccc(C)c3F)c(=O)c1n2C	nt	nt	1.9	0.6
COc1cccc(CNC(=O)c2cccc(NC(=O)CC3SC(N4CCCCC4)=NC3=O)c2)c1 (stereo not given)	?	0.8	0.3	35.7*
NS(=O)(=O)c1ccc(CCNC(=O)C2CCN(S(=O)(=O)c3c(Cl)cccc3Cl)CC2)cc1	-6.4	1.2	-0.3	36.5*
O=C(Cc1ccccc1)Nc1sc2c(c1C(=O)Nc1cccc(Cl)c1)CCCCC2	13.0	1.5	0.8	-3.7
COc1ccc(-c2cc(C)no2)cc1S(=O)(=O)N1CCOc2ccccc21	-0.1	0.1	1.0	3.3
CCCCCCCCCCCCCCCCCCN(CCCCCCCCCCCCCCCCCC)c1ccc(/C=C/c2ccc(C=O)cc2)cc1	nt	0.1	nt	nt
COc1ccc(-[n+]2c(C)cc(/C=C3\Sc4ccccc4N3C)cc2C)cc1	2.4	69.0*	73.3*	66.2*
CC[C@@H](C(=O)[C@@H](C)[C@@H](O)[C@H](C)CCc1ccc(C)c(O)c1C(=O)O)[C@H]1O[C@](CC)([C@H]2CC[C@](O)(CC)[C@H](C)O2)C[C@@H]1C	16.6	?	99.9*	40.2*
O=C(Nc1cccnc1)c1ccc(Oc2ccccc2)cc1	-9.6	3.7	-0.4	34.3*
Cc1ccc(-c2csc3ncnc(Sc4nnnn4-c4ccccc4)c23)cc1	nt	-0.3	nt	nt
COc1ccc(C2=NN(C(=O)CCC(=O)O)C(c3ccc([N+](=O)[O-])cc3)C2)cc1 (stereo not given)	-12.4	0.4	0.0	2.3
Cc1cc2c(s1)c1cnn(Cc3c(C)cc(F)cc3C)c(=O)c1n2C	nt	nt	1.0	3.6
O=C1CC(c2ccccc2)CC(O)=C1C=NCCCO (stereo not given)	12.0	-0.4	-0.3	-7.5
CCOc1ccccc1N(CC(=O)N1CCc2ccccc2C1)S(=O)(=O)c1ccccc1	-16.0	1.2	-0.3	-0.6
COc1ccc(OC)c(NC(=O)COC(=O)c2ccc(-n3cnnn3)cc2)c1	-7.3	-0.9	0.1	-1.6
SMILES	TRPML1 inh	TRPML1 agonist	TRHR agonist	TRHR PAM
Cc1cc(NC(=O)COC(=O)c2ccccc2OCCOc2ccccc2)ccc1Br	nt	-0.6	nt	nt
CCn1cc(C(=O)NC(C)C2CC3CCC2C3)cn1 (stereo not given)	1.6	0.1	1.3	31.1*
Cc1cccc(NC(=O)c2sc3nc(-c4cc5ccc(O)cc5oc4=O)[nH]c(=O)c3c2C)c1	?	112.4*	0.4	10.2
Cc1onc(-c2ccccc2)c1C(=O)NNC(=S)NC(=O)c1ccc(Cl)cc1Cl	17.7	91.1*	35.1*	1.7
COc1cc2c(NC3CCN(C)CC3)nc(N3CCCN(C)CC3)nc2cc1OCCN(C)C	nt	-0.2	nt	nt
CCOC(=O)c1ccc(-n2c(CCC(=O)O)ccc2-c2ccc(Br)cc2)cc1	22.3	2.0	0.3	1.2
O=C(CSc1nc(O)c(Cc2ccccc2)c(=O)[nH]1)Nc1ccccc1	-21.3	0.9	0.9	1.5
O=C(O)c1ccc2c(c1)C(=O)N(CCc1ccccc1)C2=O	-2.4	0.2	0.2	6.5
CCc1ccc2c(Cl)c(C(=O)N/N=C/c3c[nH]c4ccccc34)sc2c1	0.1	0.0	1.8	7.5
CC(=O)c1c(Cl)nc2ccc(Br)cc2c1-c1ccccc1	nt	nt	-0.1	35.0*
COc1ccc(C2CC(c3ccccc3)=NN2C(=O)COC(=O)c2cccc(N)c2)cc1 (stereo not given)	31.1	0.3	nt	nt
CN(C)c1ccc(/C=C2\C=Cc3ccccc32)cc1[N+](=O)[O-]	nt	-0.5	nt	nt
Cc1ccc(-c2nnc(Nc3ccc(O)cc3)c3ccccc23)cc1S(=O)(=O)N1CCCCC1	2.9	3.5	-0.1	30.1*
CC(=O)N1CCc2c(sc(NC(=O)CSc3ccc(F)cc3)c2-c2nc3ccccc3s2)C1	-6.4	0.0	0.2	-3.1
CCCCCCCCCCCCCCCC[n+]1ccc(CC(O)c2c(C)[nH]c3ccccc23)c2ccccc21 (stereo not given)	nt	1.0	nt	nt
CCC(=O)/C=C1/Sc2ccccc2N1CC	-3.5	2.0	-0.3	5.4
CCc1nnc(NC(=O)C2Cc3ccccc3CN2S(=O)(=O)c2cccs2)s1 (stereo not given)	-12.1	2.2	-1.4	31.5*
C[N+]1(CC(=O)c2ccccc2)CCc2ccccc2C1 (stereo not given)	nt	-0.4	nt	nt
O=C(Nc1ccc(N2CCN(C(=O)c3ccccc3F)CC2)cc1)c1ncn[nH]1	-0.9	-0.6	-0.2	33.5*
Cc1c(C#N)c(N)nc2c3c(sc12)NC(=O)CC3c1ccc(F)cc1 (stereo not given)	-19.8	1.8	-0.4	-6.3
CCCn1c(SCC(=O)NC2CCCCC2)nnc1C1CC1	-3.9	1.0	0.3	33.0*
Clc1ccc2[nH]c3c(c2c1)CNCC3	-14.6	1.1	0.7	37.9*
O=C1c2ccccc2-c2onc3ccc(NCCCn4ccnc4)c1c23	5.7	74.5*	112.4*	2.2
Cc1ccc2oc3c(c(=O)c2c1)C1(C(=O)N(C)c2ccccc21)N(CCCO)C3=O (stereo not given)	6.5	-0.4	0.3	35.5*
Nc1ccccc1/C=C/c1ccnc2ccccc12	nt	4.9	nt	nt
SMILES	TRPML1 inh	TRPML1 agonist	TRHR agonist	TRHR PAM
CC(C)(C)n1ncc2c(=O)n(Cc3ccc(-c4ccccc4C#N)cc3)cnc21	-7.4	2.0	nt	nt
CC(=O)Nc1ccc(/C=C/c2ccncc2)cc1	nt	-0.6	nt	nt
CCCCCCCOc1ccc(CC(=O)NO)cc1	nt	-0.8	nt	nt
CCN1CCN(c2ccc(NC(=O)c3ccc(Br)o3)cc2)CC1	-0.2	-0.2	0.0	32.8*
Cc1cccc(C(=O)NC(=S)NNC(=O)Cc2ccccc2)c1	-22.2	21.5	10.4	0.5
CNC(=O)c1c(NC(=O)c2ccc(S(=O)(=O)N3CCCc4ccccc43)cc2)sc2c1CCN(C)C2	-15.1	14.4	17.8	33.7*
CC(C)(C)n1ncc2c(=O)n(Cc3ccc(F)cc3Cl)cnc21	-9.2	8.0	nt	nt
COc1ccc(Br)cc1S(=O)(=O)NCCN1CCOCC1	24.9	0.5	1.1	3.9
Cc1ccnc2ccc(Br)cc12	nt	-0.7	nt	nt
CCC(C)(C)C1CCc2c(sc(NC(=O)C3c4ccccc4Oc4ccccc43)c2C(N)=O)C1 (stereo not given)	-2.5	-0.2	-1.0	43.1*
O=S1(=O)CCOC[C@H](c2ccccc2)N1Cc1ccc(Cl)cc1Cl	nt	0.0	nt	nt
c1ccc2cnccc2c1	nt	-0.5	nt	nt
CCOC(=O)C(Cc1ccccc1)C(=O)Nc1cccc(C)c1 (stereo not given)	2.8	0.1	-0.8	31.1*
CN1CCc2c(sc(NC(=O)c3ccc(S(=O)(=O)N4CCCCCC4)cc3)c2C(N)=O)C1	-22.6	22.5	51.3*	3.2
COc1ccc(OC)c2c1C(=O)c1ccccc1C2=O	-12.8	11.0	35.0*	-4.0
